Measured values from PubChem BioAssay AID2401 (Southern Research Specialized Biocontainment Screening …, 2010).
The campaign covered roughly 2,200 compounds. About 530 (24%) were called active.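 Rule for the calls: active = inhibition above a set limit at one or more concentrations of the dose series; inactive = inhibition under that limit at every dose.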 These entries were drawn from the full list. Measured potencies and affinities stand elsewhere.

Assay: nmpC-GFP reporter counter-screen in S. Typhimurium, dose response, counter-screen for PhoP regulon inhibitor project, Salmonella Typhimurium, GFP fluorescence (AID 2401);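 note: S. typhimurium with Mg-insensitive nmpC-GFP reporter grown at 10 µM Mg2+; drop in reporter fluorescence reflects general culture growth inhibition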
Details: 4 h; series mostly up to 150 µM; inhibition: at the top concentration

Row | SMILES | inhibition
1 | Cc1ccc(Nc2cc(C)nc3nc(C)nn23)cc1 | -17.3% (inactive)
2 | COc1ccc2c(c1)cc1n2CCN2CCCN=C12 | 13.7% (inactive)
3 | O=P(Cc1cc[n+]([O-])cc1)(c1ccccc1)c1ccccc1 | -29.2% (inactive)
4 | CCOC(=O)CCCNC(=O)COC(=O)CCC(=O)c1ccc(F)cc1 | 3.03% (inactive)
5 | CCCCn1cnc2c(cnn2-c2ccc(F)cc2)c1=O | -17.3% (inactive)
6 | Cc1cccnc1NC(=O)CCCN1C(=O)c2ccccc2C1=O | 6.01% (inactive)
7 | O=C(CCN1C(=O)COc2ccccc21)NCCN1CCOCC1 | -16.8% (inactive)
8 | COc1cccc(/C=N/n2c(C)nc3ccccc32)c1OC | -14% (inactive)
9 | Cc1ccc(-n2c(C)cc(-c3csc(N)n3)c2C)cc1 | 39.9% [at 75 µM] (inactive)
10 | Nc1nc(-c2ccc(Br)cc2)cs1 | -12.1% (inactive)
11 | Cc1cc(-c2csc(N)n2)c(C)n1C | 23.3% (inactive)
12 | NC(N)=Nc1nc(C2COc3ccccc3O2)cs1 (stereo not drawn) | 35.6% (inactive)
13 | CN(C(=O)C1CCOC1)c1nnc(-c2ccccn2)s1 (stereo not drawn) | -15.8% (inactive)
14 | COc1ccc(-c2cc(C(=O)Nc3cc(C)n(Cc4ccc(Cl)cc4)n3)no2)cc1OC | -13.3% (inactive)
15 | COc1cc(S(=O)(=O)N2CCCCC2)ccc1NC=O | -0.23% (inactive)
16 | CC1(C)CC2CC(C)(CN2C(=O)COC(=O)c2n[nH]c(=O)c3ccccc23)C1 (stereo not drawn) | -15.4% (inactive)
17 | O=C1Nc2ccccc2C12OCC1(CO2)COC2(OC1)C(=O)Nc1ccccc12 (stereo not drawn) | 15.1% (inactive)
18 | NCCCCCc1nnc(SCc2ccc(Cl)cc2Cl)o1 | 16.6% (inactive)
19 | O=C(Nc1ccc(O)cc1)c1cc2n(n1)C(C(F)(F)F)CC(c1ccco1)N2 (stereo not drawn) | -2.81% (inactive)
20 | O=C(c1cc(-c2cccs2)nc2ccccc12)N1CCN(c2ccccc2O)CC1 | 16.9% (inactive)

Row | SMILES | inhibition
21 | O=C(O)CCc1nn2c3ccccc3n(CCN3CCCCC3)c2nc1=O | -3.63% (inactive)
22 | Cc1ccc(Nc2cc(=O)[nH]c(=O)[nH]2)c(C)c1 | 24.1% (inactive)
23 | O=C(O)C1CCC(N2C(=O)C3CCCCC3C2=O)CC1 (stereo not drawn) | -2.47% (inactive)
24 | Cc1cc(C(=O)CSc2nnnn2C)c(C)n1-c1ccc2c(c1)OCCO2 | -3.11% (inactive)
25 | Cc1ccc(-c2cc(C(=O)Nc3nccs3)c3ccccc3n2)o1 | 15.4% (inactive)
26 | O=C(OCc1ccccc1)Oc1cncc(C(=O)O)c1 | 3.03% (inactive)
27 | C=COC(=O)CSc1snc(SCC(=O)OC)c1C#N | -0.38% (inactive)
28 | C=CCSc1ncnc2sc(C)c(C)c12 | 2.54% (inactive)
29 | COc1ccc(NC(=O)CCNS(=O)(=O)c2ccc3c(c2)CCC(=O)N3)cc1 | -5.16% (inactive)
30 | CN1CCCC(OC(=O)c2ccc3c(c2)OCCO3)C1 (stereo not drawn) | -6.95% (inactive)
31 | N#Cc1ccc(N=c2ssnc2Cl)cc1 | -3.37% (inactive)
32 | CC(C)(C)n1ncc2c(=O)n(CC(=O)Nc3ccc4c(c3)OCO4)cnc21 | 0.07% (inactive)
33 | Cc1ccccc1Cn1c(=N)n(CC(=O)c2ccco2)c2ccccc21 | -25% (inactive)
34 | N=c1n(CC(=O)c2ccc([N+](=O)[O-])cc2)c2ccccc2n1Cc1ccccc1 | -6.91% (inactive)
35 | Cc1ccc(/C=C/c2ccc(=O)n(Cc3ccccc3Cl)n2)cc1 | -10.7% (inactive)
36 | COc1ccc(-n2c(=O)c3ccccc3n(CC(=O)Nc3cc(C)on3)c2=O)cc1OC | -20.3% (inactive)
37 | Cc1cc(-c2c(C)n([O-])c(C)c(C)[n+]2=O)ccc1F | -19% (inactive)
38 | CCOC(=O)c1ccccc1C(=O)N1CCOCCOCCOCC1 | -15.8% (inactive)
39 | CCOC(=O)c1c(-c2ccc(C)o2)csc1N | -7.66% (inactive)
40 | COc1ccc(C(=O)Nn2c(SCC(=O)N3CCC(C)CC3)nc3ccccc3c2=O)cc1 | -0.43% (inactive)

Row | SMILES | inhibition
41 | Cc1ccc2nc(C)c(CN3CCN(c4ccc([N+](=O)[O-])cc4Cl)CC3)n2c1 | 12.8% (inactive)
42 | Cc1ccc(NS(=O)(=O)c2ccc(N3C(=O)CCC3=O)cc2)cc1 | -30.7% (inactive)
43 | O=S(=O)(Nc1ccc2c(c1)nc1n2CCN(Cc2ccccc2)C1)c1ccc(F)cc1 | -2.47% (inactive)
44 | CSc1cccc(NC(=O)COc2cccc3ccccc23)c1 | 6.13% (inactive)
45 | O=S(=O)(NC1=NCCCCC1)c1cccs1 | -13.8% (inactive)
46 | O=C1CSc2ccccc2N1Cc1ccc(F)cc1 | -25.6% (inactive)
47 | O=C(c1ccccc1S(=O)(=O)NCc1ccccc1)N1CCCC1 | -22.7% (inactive)
48 | COc1ccc(C2CC(c3ccccc3)=NN2c2ccc(/C=N/NC(=O)c3ccncc3)cc2)cc1 (stereo not drawn) | 16.4% (inactive)
49 | NC(=O)c1c(N)sc2c1CCCCC2 | 12.1% (inactive)
50 | CCOC(=O)C1=C(C)NC(=S)NC1c1ccc(OC(=O)c2ccco2)cc1 (stereo not drawn) | -2.57% (inactive)
51 | Cn1c(C(O)c2ccc(Br)cc2)nc(Cl)c1Cl (stereo not drawn) | -2.83% (inactive)
52 | CN(C)C=NC(=O)c1[nH]c2ccc(Cl)cc2c1-c1ccccc1 | -5.43% (inactive)
53 | Clc1ccc(OCCN2CCN(c3ncnc4sccc34)CC2)cc1 | -6.81% (inactive)
54 | O=C(Cc1ccc(Cl)cc1)NNS(=O)(=O)c1ccc([N+](=O)[O-])cc1 | 0% (inactive)
55 | N[C@H](CSCc1ccccc1)C(=O)Nc1ccc([N+](=O)[O-])cc1 | -8.41% (inactive)
56 | O=C(O)CCCCCN1C(=O)c2ccc(C(=O)O)cc2C1=O | -20.1% (inactive)
57 | CCOC(=O)c1c(C)[nH]c(C)c1C(=O)CSc1ncccn1 | -16.1% (inactive)
58 | COc1ccc(NC(=O)CSc2nccn2-c2ccccc2)cc1 | -15.4% (inactive)
